Test results reported in PubChem BioAssay AID1159580 (chemical genetic matrix, 2015).
About 2,000 (36%) of roughly 5,500 compounds were called active. Another 18% or so got no clear call; they are omitted. Rule as the data show it: active = normalized growth mostly below about 0.91 (no sharp cut-off); inconclusive = no clear call, values can overlap the other calls; inactive = mostly above about 0.92. This is one part of the list.

Assay: chemical genetic growth profiling, strain panel (AID 1159580);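 also: tested at 20 µM; growth read once vehicle control cultures reached saturation at 30 °C; 1 = growth at the plate median or of vehicle wells; lower values mean less growth of the strain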
Conditions: growth OD
[1] = S. cerevisiae deletion strains, locus YAL013W, strain DEP1, active compounds read low
[2] = S. cerevisiae deletion strains, locus YBR229C, strain ROT2, active compounds read low
[3] = S. cerevisiae deletion strains, locus YDL101C, strain DUN1, active compounds read low
[4] = S. cerevisiae deletion strains, locus YDL134C, strain PPH21, active compounds read low
[5] = S. cerevisiae deletion strains, locus YDR150W, strain NUM1, active compounds read low
[6] = S. cerevisiae deletion strains, locus YEL061C, strain CIN8, active compounds read low
[7] = S. cerevisiae deletion strains, locus YGR078C, strain PAC10, active compounds read low
[8] = S. cerevisiae deletion strains, locus YHR030C, strain SLT2, active compounds read low
[9] = S. cerevisiae deletion strains, locus YHR087W, strain rtc3, active compounds read low
[10] = S. cerevisiae deletion strains, locus YJR043C, strain POL32, active compounds read low
[11] = S. cerevisiae deletion strains, locus YJR075W, strain HOC1, active compounds read low
[12] = S. cerevisiae deletion strains, locus YLR039C, strain RIC1, active compounds read low
[13] = S. cerevisiae deletion strains, locus YLR058C, strain SHM2 (second series), active compounds read low
[14] = S. cerevisiae deletion strains, locus YLR085C, strain ARP6, active compounds read low
[15] = S. cerevisiae deletion strains, locus YLR262C, strain YPT6, active compounds read low
[16] = S. cerevisiae deletion strains, locus YML094W, strain GIM5, active compounds read low
[17] = S. cerevisiae deletion strains, locus YMR219W, strain ESC1, active compounds read low
[18] = S. cerevisiae deletion strains, locus YMR263W, strain SAP30, active compounds read low
[19] = S. cerevisiae deletion strains, locus YNL153C, strain GIM3, active compounds read low
[20] = S. cerevisiae deletion strains, locus YNL298W, strain CLA4 (second series), active compounds read low
[21] = S. cerevisiae deletion strains, locus YNL322C, strain KRE1, active compounds read low
[22] = S. cerevisiae deletion strains, locus YNR030W, strain Alg12, active compounds read low
[23] = S. cerevisiae deletion strains, locus YPL055C, strain LGE1, active compounds read low
[24] = S. cerevisiae deletion strains, locus YPL241C, strain CIN2, active compounds read low
[25] = S. cerevisiae deletion strains, locus YPR135W, strain CTF4, active compounds read low
[26] = S. cerevisiae deletion strains, locus YAR019C, strain CDC15, active compounds read low
[27] = S. cerevisiae deletion strains, locus YBL105C, strain PKC1, active compounds read low
[28] = S. cerevisiae deletion strains, locus YBR135W, strain CKS1, active compounds read low
[29] = S. cerevisiae deletion strains, locus YBR136W, strain MEC1, active compounds read low
[30] = S. cerevisiae deletion strains, locus YBR160W, strain CDC28, active compounds read low
[31] = S. cerevisiae deletion strains, locus YDL017W, strain CDC7, active compounds read low
[32] = S. cerevisiae deletion strains, locus YDL028C, strain MPS1, active compounds read low
[33] = S. cerevisiae deletion strains, locus YDL108W, strain KIN28, active compounds read low
[34] = S. cerevisiae deletion strains, locus YDL132W, strain cdc53, active compounds read low
[35] = S. cerevisiae deletion strains, locus YDL214C, strain PRR2, active compounds read low
[36] = S. cerevisiae deletion strains, locus YDR052C, strain DBF4, active compounds read low
[37] = S. cerevisiae deletion strains, locus YDR054C, strain cdc34, active compounds read low
[38] = S. cerevisiae deletion strains, locus YDR226W, strain ADK1, active compounds read low
[39] = S. cerevisiae deletion strains, locus YDR477W, strain SNF1, active compounds read low
[40] = S. cerevisiae deletion strains, locus YER123W, strain YCK3, active compounds read low
[41] = S. cerevisiae deletion strains, locus YER133W, strain GLC7, active compounds read low
[42] = S. cerevisiae deletion strains, locus YFL009W, strain cdc4, active compounds read low
[43] = S. cerevisiae deletion strains, locus YFL029C, strain CAK1, active compounds read low
[44] = S. cerevisiae deletion strains, locus YFR003C, strain YPI1, active compounds read low
[45] = S. cerevisiae deletion strains, locus YFR019W, strain FAB1, active compounds read low
[46] = S. cerevisiae deletion strains, locus YFR028C, strain CDC14, active compounds read low
[47] = S. cerevisiae deletion strains, locus YGR040W, strain KSS1, active compounds read low
[48] = S. cerevisiae deletion strains, locus YGR052W, strain FMP48, active compounds read low
[49] = S. cerevisiae deletion strains, locus YGR092W, strain DBF2, active compounds read low
[50] = S. cerevisiae deletion strains, locus YHR079C, strain IRE1, active compounds read low
[51] = S. cerevisiae deletion strains, locus YHR082C, strain KSP1, active compounds read low
[52] = S. cerevisiae deletion strains, locus YHR205W, strain SCH9, active compounds read low
[53] = S. cerevisiae deletion strains, locus YIL147C, strain SLN1, active compounds read low
[54] = S. cerevisiae deletion strains, locus YJL095W, strain BCK1, active compounds read low
[55] = S. cerevisiae deletion strains, locus YJL128C, strain PBS2, active compounds read low
[56] = S. cerevisiae deletion strains, locus YJL157C, strain FAR1, active compounds read low
[57] = S. cerevisiae deletion strains, locus YJR016C, strain ILV3, active compounds read low
[58] = S. cerevisiae deletion strains, locus YJR066W, strain TOR1 (second series), active compounds read low
[59] = S. cerevisiae deletion strains, locus YJR066W, strain TOR1, active compounds read low
[60] = S. cerevisiae deletion strains, locus YKL048C, strain ELM1, active compounds read low
[61] = S. cerevisiae deletion strains, locus YKL067W, strain YNK1, active compounds read low
[62] = S. cerevisiae deletion strains, locus YKL101W, strain HSL1, active compounds read low
[63] = S. cerevisiae deletion strains, locus YKL193C, strain SDS22, active compounds read low
[64] = S. cerevisiae deletion strains, locus YKL203C, strain TOR2, active compounds read low
[65] = S. cerevisiae deletion strains, locus YLR113W, strain HOG1, active compounds read low
[66] = S. cerevisiae deletion strains, locus YLR133W, strain CKI1, active compounds read low
[67] = S. cerevisiae deletion strains, locus YLR403W, strain SFP1, active compounds read low
[68] = S. cerevisiae deletion strains, locus YML070W, strain DAK1, active compounds read low
[69] = S. cerevisiae deletion strains, locus YMR001C, strain CDC5, active compounds read low
[70] = S. cerevisiae deletion strains, locus YMR205C, strain PFK2 (second series), active compounds read low
[71] = S. cerevisiae deletion strains, locus YMR277W, strain FCP1, active compounds read low
[72] = S. cerevisiae deletion strains, locus YNL006W, strain LST8, active compounds read low
[73] = S. cerevisiae deletion strains, locus YNL020C, strain ARK1, active compounds read low
[74] = S. cerevisiae deletion strains, locus YNL161W, strain CBK1, active compounds read low
[75] = S. cerevisiae deletion strains, locus YNL183C, strain NPR1, active compounds read low
[76] = S. cerevisiae deletion strains, locus YNL207W, strain RIO2, active compounds read low
[77] = S. cerevisiae deletion strains, locus YNL222W, strain SSU72, active compounds read low
[78] = S. cerevisiae deletion strains, locus YNL307C, strain MCK1 (second series), active compounds read low
[79] = S. cerevisiae deletion strains, locus YOL078W, strain AVO1, active compounds read low
[80] = S. cerevisiae deletion strains, locus YOL136C, strain PFK27, active compounds read low
[81] = S. cerevisiae deletion strains, locus YOR061W, strain CKA2, active compounds read low
[82] = S. cerevisiae deletion strains, locus YOR119C, strain RIO1, active compounds read low
[83] = S. cerevisiae deletion strains, locus YOR231W, strain MKK1, active compounds read low
[84] = S. cerevisiae deletion strains, locus YOR329C, strain SCD5, active compounds read low
[85] = S. cerevisiae deletion strains, locus YPL031C, strain PHO85, active compounds read low
[86] = S. cerevisiae deletion strains, locus YPL153C, strain RAD53, active compounds read low
[87] = S. cerevisiae deletion strains, locus YPL204W, strain HRR25, active compounds read low
[88] = S. cerevisiae deletion strains, locus YPL209C, strain IPL1, active compounds read low
[89] = S. cerevisiae deletion strains, locus YPL256C, strain CLN2, active compounds read low
[90] = S. cerevisiae deletion strains, locus YPR025C, strain CCL1, active compounds read low
[91] = S. cerevisiae deletion strains, locus YPR106W, strain ISR1, active compounds read low
[92] = S. cerevisiae deletion strains, locus YPR111W, strain DBF20, active compounds read low
[93] = S. cerevisiae deletion strains, strain NNK1, active compounds read low
[94] = S. cerevisiae deletion strains, strain TSCII, active compounds read low

Measured: normalized growth

N#Cc1sccc1Br
inactive: [1] 0.995 | [2] 0.982 | S. cerevisiae deletion strains, locus YCL061C, strain MRC1, active compounds read low 1.02 | [3] 0.967 | [4] 0.993 | [5] 1.06 | [6] 1 | [7] 0.999 | [8] 0.961 | [9] 0.986 | [10] 1.01 | [11] 1.03 | [12] 1 | [13] 0.991 | [14] 1.1 | [15] 1 | [16] 0.982 | [17] 0.991 | [18] 1.04 | [19] 1.02 | [20] 1.04 | [21] 0.997 | [22] 1 | [23] 1.02 | [25] 1.04 | S. cerevisiae strains, strain wild type, active compounds read low 0.99
active: [24] 1.32 [resistant]

O=C(Nc1cccnc1)c1cccc(Cl)c1Cl
inactive: [1] 0.977 | [2] 0.993 | [3] 0.98 | [4] 0.988 | [5] 0.957 | [6] 0.971 | [7] 0.983 | [8] 0.935 | [9] 0.99 | S. cerevisiae deletion strains, locus YJL187C, strain SWE1, active compounds read low 1.01 | [10] 0.993 | [11] 0.991 | S. cerevisiae deletion strains, locus YKL190W, strain CNB1, active compounds read low 0.989 | [12] 1.02 | [13] 1 | [14] 0.955 | [15] 1.01 | [16] 0.946 | [17] 0.992 | [18] 1.01 | S. cerevisiae deletion strains, locus YMR307W, strain GAS1, active compounds read low 1.01 | S. cerevisiae deletion strains, locus YNL128W, strain TEP1, active compounds read low 0.976 | [19] 0.994 | [20] 0.946 | [21] 0.982 | [22] 0.975 | S. cerevisiae deletion strains, locus YOL006C, strain TOP1, active compounds read low 0.943 | [23] 1.02 | [24] 0.985 | [25] 0.856

O=C(Nc1cccnc1)c1cc2c(s1)-c1ccccc1CC2
inactive: [26] 0.925 | [27] 0.93 | [28] 0.919 | [29] 0.926 | [30] 0.93 | [31] 0.937 | [32] 0.921 | [3] 0.932 | [33] 0.924 | [34] 0.903 | [35] 0.745 | [36] 0.919 | [37] 0.9 | [38] 0.911 | [42] 0.915 | [43] 0.912 | [44] 0.928 | [45] 0.91 | [46] 0.918 | [49] 0.524 | [52] 0.755 | [53] 0.919 | [55] 0.946 | [56] 0.73 | [57] 0.92 | [58] 0.694 | [59] 0.532 | [60] 0.823 | [61] 0.736 | [62] 0.811 | [63] 0.918 | [66] 0.808 | [67] 0.663 | [69] 0.918 | [70] 0.767 | [71] 0.918 | [72] 0.93 | [73] 0.802 | [74] 0.924 | [76] 0.903 | [77] 0.917 | [78] 0.757 | [79] 0.918 | [80] 0.725 | [81] 0.806 | [84] 0.924 | [88] 0.932 | [90] 0.922 | [91] 0.926 | [92] 0.915 | [93] 0.912 | [94] 0.915
active: [39] 0.666 | [40] 0.592 | [41] 0.548 | [47] 0.614 | [48] 0.602 | [8] 0.477 | [50] 0.495 | [51] 0.583 | [54] 0.482 | [64] 0.59 | [65] 0.394 | [68] 0.679 | [75] 0.455 | [82] 0.636 | [83] 0.515 | [85] 0.574 | [86] 0.529 | [87] 0.522 | [89] 0.476

O=C(c1cc2c(s1)-c1ccccc1CC2)N1CCN(Cc2ccccc2)CC1
inactive: [26] 1 | [27] 1 | [28] 0.996 | [29] 0.999 | [30] 0.998 | [31] 1 | [32] 0.999 | [3] 0.999 | [33] 0.998 | [34] 0.993 | [35] 0.965 | [36] 1 | [37] 0.99 | [38] 1 | [39] 0.982 | [40] 0.929 | [41] 0.985 | [42] 1.01 | [43] 1 | [44] 0.998 | [45] 0.941 | [46] 0.996 | [47] 0.962 | [48] 1.1 | [49] 0.988 | [8] 1 | [50] 0.971 | [51] 1.04 | [52] 0.94 | [53] 1 | [54] 0.974 | [55] 0.974 | [56] 0.976 | [57] 0.988 | [58] 0.958 | [59] 1.07 | [60] 0.984 | [61] 0.955 | [62] 0.984 | [63] 1 | [64] 1.01 | [65] 0.96 | [66] 0.971 | [67] 0.966 | [68] 0.953 | [69] 1 | [70] 0.981 | [71] 1.01 | [72] 1.02 | [73] 0.982 | [74] 1 | [75] 0.984 | [76] 1 | [77] 1.01 | [78] 0.963 | [79] 1.01 | [80] 0.964 | [81] 1 | [82] 1.1 | [83] 0.981 | [84] 1.01 | [85] 0.981 | [86] 0.975 | [87] 0.951 | [88] 1.01 | [89] 0.958 | [90] 1 | [91] 0.996 | [92] 0.977 | [93] 0.998 | [94] 1
